Laboratory results taken from PubChem BioAssay (NCI).
About 83,000 compounds went through this panel and 20% of them were active in at least one assay; those are over-represented in the sample as a whole.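 Single-dose data. Exposure time 48 hours. Values below 10 considered active.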 Values without a mark were called inactive. Activity calls are given as the source filed them.

tested on: MDA-MB-468 breast; assay: NCI-60 one-dose screen, 48 h (100 = growth as untreated, 0 = no growth, -100 = all killed); details: 10 µM unless noted

Question: `O=C(Nc1ccc2[nH]ncc2c1)c1csc(Nc2ccccc2)n1` was tested. Which growth did it give?
Answer: The growth was 14.4%.

Question: With `COc1cc2c(c(OC)c1OC)-c1ccc(N=NC(N)=S)c(=O)cc1[C@@H](NC(C)=O)CC2` as the compound, how does the growth read?
Answer: The growth was -40.8% (active).

Question: With `CN(C)CCCOc1ccc2c(c1)CN(C(=O)c1cc(C(=O)N3Cc4cccc(F)c4C3)ccc1O)C2` as the compound, how does the growth read?
Answer: Its growth is 106%.

Question: Which growth does the source give for `CCOC(=O)C1=C(C)NC(=O)NC1c1ccc(OCC(=O)N/N=C/c2ccc(Cl)cc2)cc1` (stereo not given) here?
Answer: The growth was 96.5%.

Question: Which growth does the source give for `CCOC(=O)c1c2c(c(C)n1Cc1ccccc1)-c1nc(N)ncc1CC2` here?
Answer: The growth was 100%.

Question: For `COc1cccc(-c2nn(-c3ccccc3)cc2-c2ccnc(N3CCN(C(=O)c4ccccc4)CC3)c2)c1`, which growth is on record?
Answer: The growth was 82.3%.

Question: How did the growth turn out when `S=c1[nH]nc(Cc2ccccc2)c(=S)[nH]1` was run?
Answer: Its growth is 94.7%.

Question: How did the growth turn out when `O=c1c2cc(F)ccc2sc2c(NCCN3CCCCC3)nc3ccccc3c12` was run?
Answer: Its growth is 6.41% (active).

Question: With `CCN(CC)c1ccc2nc3c4ccccc4c(=O)cc-3n(-c3ccccc3)c2c1` as the compound, how does the growth read?
Answer: Its growth is -17.5% (active).

Question: `C#Cc1ccc(NC(=O)Cc2ccc(/C=C/C(=O)c3nccn3C)cc2)cc1` was tested. Which growth did it give?
Answer: Its growth is 33.8%.

Question: How did the growth turn out when `O=C(CCl)c1ccc2c(c1)CCCC2` was run?
Answer: The growth was 116%.

Question: For `Cc1cc(N2CCOCC2)nc(NCc2cc(Nc3ccnc4cc(Cl)ccc34)ccc2F)n1`, which growth is on record?
Answer: The growth was -71.9% (active).

Question: Which growth does the source give for `C[C@]12CCc3c(ccc4cc(O)ccc34)[C@@H]1C[C@H](O)[C@@H]2O` here?
Answer: Its growth is 100%.

Question: `O=c1oc2c(C(F)(F)F)cccc2cc1-c1csc(Nc2ccc(OCCF)cc2)n1` was tested. Which growth did it give?
Answer: Its growth is 5.55% (active).

Question: Which growth does the source give for `O=C1NC(=Nc2ccc(S(=O)(=O)Nc3nccs3)cc2)S/C1=C\c1coc2ccccc2c1=O` here?
Answer: Its growth is 99.9%.

Question: With `CC(=O)NNC(=S)N/C=C/c1c(C)ccc([N+](=O)[O-])c1[N+](=O)[O-]` as the compound, how does the growth read?
Answer: The growth was 98.8%.

Question: Which growth does the source give for `CCOC(=O)C1=NN(c2ccccc2)C(=O)/C1=C\N1C(=O)CC(=O)NC1=S` here?
Answer: The growth was 114%.

Question: How did the growth turn out when `COc1cc2nc(-c3ccc(C(F)(F)F)cc3)cc(OCCCN3CCC(O)CC3)c2cc1OC` was run?
Answer: The growth was 44%.

Question: Which growth does the source give for `COc1ccc2nc(NC(=O)c3cccnc3Nc3cc(OC)c(OC)c(OC)c3)sc2c1` here?
Answer: Its growth is 60.3%.

Question: Which growth does the source give for `CCCCNC1=C(OCC)C(=O)c2ccccc2C1=O` here?
Answer: Its growth is 56.3%.

Question: With `CCC(=O)Oc1ccc(/C(=C(\C)c2ccccc2)c2ccc(OCCN(CC)CC)cc2)cc1` as the compound, how does the growth read?
Answer: The growth was 82.4%.

Question: Which growth does the source give for `O=S(=O)(Nc1ccccn1)c1ccc(N=Nc2ccc(O)c3ncccc23)cc1` here?
Answer: The growth was 4.46% (active).

Question: How did the growth turn out when `COc1ccc(/C(C)=N/NS(=O)(=O)c2ccc(C)cc2)cc1OC` was run?
Answer: The growth was 104%.

Question: For `OC[C@H]1OC([S-])[C@H](O)[C@@H](O)[C@@H]1O.[Au+]` (stereo not given in full), which growth is on record?
Answer: Its growth is 90.7%.

Question: With `NCCCn1c2c(c3cc(-c4ccn[nH]4)ccc3c1=O)C(=O)c1ccccc1-2` as the compound, how does the growth read?
Answer: The growth was 62.6%.

Question: `Cc1ccc(S(=O)(=O)N/N=C/c2cn(-c3ccc(F)cc3)nc2-c2ccc(S(C)(=O)=O)cc2)cc1` was tested. Which growth did it give?
Answer: Its growth is 97%.

Question: `O=C(CN1CCCCC1)Sc1nnc2sc3ccccc3n12` was tested. Which growth did it give?
Answer: Its growth is 97.1%.

Question: How did the growth turn out when `NC(=O)c1cnc(Nc2cccc(N)c2)nc1NCCCNC(=O)C1CCC1` was run?
Answer: The growth was 52.9%.

Question: With `O=c1oc2ccc3ccccc3c2cc1-c1ccnc2[nH]c(=S)[nH]c(=O)c12` as the compound, how does the growth read?
Answer: Its growth is 97.1%.

Question: Which growth does the source give for `S=C(Cc1ccccc1)N1CCN(c2ccccc2Cl)CC1` here?
Answer: Its growth is 101%.

Question: How did the growth turn out when `COc1cc(/C=C/c2cc(/C=C/c3ccc(O)c(OC)c3)n(-c3c(Cl)cccc3Cl)c(=O)n2)ccc1O` was run?
Answer: The growth was 29.6%.

Question: How did the growth turn out when `Cc1c(C(=O)Nc2nc(-c3ccccc3)cs2)nnn1-c1cccc2ccccc12` was run?
Answer: The growth was 12.3% [50 µM].

Question: For `C(=N\Nc1ccc2ccccc2n1)/c1ccccn1`, which growth is on record?
Answer: Its growth is -27% (active).

Question: Which growth does the source give for `CC(=O)Nc1cc(N2CCOCC2)c2nc(NC(=O)c3[nH]c(C)c(Cl)c3Cl)sc2c1` here?
Answer: Its growth is 47.7%.

Question: For `COc1ccc(/C=C/c2ccc3ccccc3n2)c(OC)c1`, which growth is on record?
Answer: The growth was 18.3%.

Question: Which growth does the source give for `Fc1ccc(-c2nnc(N3CCOCC3)c3ccccc23)cc1` here?
Answer: Its growth is 98.8%.

Question: With `O=S(=O)(c1ccc(N/N=C\c2ccccc2)cc1)c1ccc(N/N=C/c2ccccc2)cc1` as the compound, how does the growth read?
Answer: Its growth is 61%.

Question: For `CNC(=O)c1cc(Oc2ccc3nc(NC(=O)Nc4ccc(C(F)(F)F)cc4)sc3c2)ccn1`, which growth is on record?
Answer: Its growth is 49.9%.

Question: `CCOc1c(Br)cc(C2C(C(=O)OC)=CN(C)C=C2C(=O)OC)cc1OC` was tested. Which growth did it give?
Answer: The growth was 0.386% (active).

Question: `O=C1Nc2ccccc2C2c3cccn3-c3ccccc3N12` (stereo not given) was tested. Which growth did it give?
Answer: Its growth is 47.8%.
